Sampled rows, rich in hits. Any-hit rate of the full collection: about 5.7%.
A549 tox: Nrf2 qHTS screen for inhibitors: counterscreen for cytotoxicity; 390,000 tested, 0.16% active; AID 504648, 2011; Potency, µM (top dose mostly 46 µM), without a hit: at the top dose activity change, negative = cytotoxicity, most hits filed as inhibitors; A549 ARE-Fluc cells, CellTiter-Fluor viability, 18-24 h; note: potency is the fitted concentration of half-maximal effect
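A549 ARE_Fluc cells in 5% FBS OPTI-MEM were exposed to compounds in concentration-response for 18-24 h at 37 deg C. Viability was read by CellTiter-Fluor fluorescence (Ex 405/Em 525) after 30 min, before the luciferase read.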
KB-V1 cytotox: qHTS assay for MDR1-selective chemotherapeutics: Primary screen using the drug-selected MDR subline cells KB-V1. KB-V1 MDR cells viability, CellTiter-Glo, 72 h. Potency, µM (top dose mostly 46.1 µM), actives largely listed as cytotoxic. 400,000 tested, 3.4% active. AID 1347076, 2019; note: potency is the fitted concentration of half-maximal effect; nearly all actives have a fitted effect of over 60% in size
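KB-V1 MDR subline cells in DMEM (phenol-red free, 10% FBS) exposed to compounds in qHTS concentration series for 72 h at 37 degrees C. Viability read by CellTiter-Glo luminescence; concentration-effect curves fitted after normalization and correction.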
KB-3-1 tox: qHTS assay for MDR1-selective chemotherapeutics: Primary screen using the parental adenocarcinoma cell KB-3-1. KB-3-1 viability, CellTiter-Glo ATP luminescence, 72 h. Potency, µM (doses to about 46.1 µM), actives largely listed as cytotoxic. 400,000 tested, 1.4% active. AID 1347075, 2019; note: potency is the fitted concentration of half-maximal effect; nearly all actives have a fitted effect of over 60% in size
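Here the drug-naive KB-3-1 line serves as comparator for MDR sub-line selectivity; cells received compound titrations, 72 h at 37 °C, then CellTiter-Glo readout.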
Giardia killer: Small Molecules that selectively kill Giardia lamblia: qHTS. Giardia lamblia trophozoite viability. activity change, % at 7.66 µM, hits read low. 340,000 tested, 0.15% active. AID 540267, 2011; in the data active = activity change below about -80%; inconclusive = between about -30% and that limit;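 note: parasites exposed to compound for two days anaerobically before the ATP read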
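Trophozoite viability was measured as ATP-dependent luminescence, read 15-30 min after reagent addition. Before that, parasites at 100 cells/well were exposed to compounds for 48 h, anaerobically, at 37 deg C.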
PI4K2A inh: qHTS for small molecular inhibitors of PI4K2A | Phosphatidylinositol 4-kinase type 2-alpha (Homo sapiens), Q9BTU6 | purified PI4K2A, ADP-Glo luminescence, 1 h; hits give low values | activity change, negative = inhibition, % at 76.9 µM | 420,000 tested, 0.13% active | AID 1346378, 2018; in the data active = activity change below about -50%; inconclusive = mostly about -30% to -49%;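 note: -100% = wells without enzyme as full effect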
Target sequence (Q9BTU6 whole entry, looked up): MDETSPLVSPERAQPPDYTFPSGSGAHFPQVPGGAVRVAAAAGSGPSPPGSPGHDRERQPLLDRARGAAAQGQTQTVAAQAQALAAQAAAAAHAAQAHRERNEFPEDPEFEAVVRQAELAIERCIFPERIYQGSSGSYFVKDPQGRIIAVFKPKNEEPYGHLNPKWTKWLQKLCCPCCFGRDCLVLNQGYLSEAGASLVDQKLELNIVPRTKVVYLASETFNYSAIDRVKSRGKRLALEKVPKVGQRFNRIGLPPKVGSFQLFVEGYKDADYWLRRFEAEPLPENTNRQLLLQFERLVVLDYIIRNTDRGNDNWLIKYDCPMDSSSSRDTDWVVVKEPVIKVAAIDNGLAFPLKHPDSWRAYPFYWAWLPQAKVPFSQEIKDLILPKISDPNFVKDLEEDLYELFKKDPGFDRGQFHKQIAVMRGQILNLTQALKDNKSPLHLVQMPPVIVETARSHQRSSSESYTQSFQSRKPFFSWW
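Compounds are screened against recombinant PI4K2A using PI as substrate and ATP, the latter dispensed at 300 microM. Reactions run one hour at ambient temperature before ADP-Glo detection; full inhibition defined by wells lacking enzyme.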
Nrf2 block: Nrf2 qHTS screen for inhibitors; A549 ARE-Fluc reporter, luciferase luminescence, 18-24 h; 360,000 tested, 2.1% active; Potency, µM (series often up to 46 µM), inactives show at the top dose activity change, negative = inhibition, hits mostly inhibitors; note: potency is the fitted concentration of half-maximal effect; nearly all actives have a fitted effect of over 60% in size
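Nrf2 function is reported as luminescence of an ARE-controlled luciferase in A549 cells. Compounds were tested at several concentrations, and a CellTiter-Fluor read on the same wells flagged cytotoxicity.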
The depositor's hits bear a star; [ ] = another dose, or the depositor's remark. Unless noted, calls come from the whole dose curve; as a rule, active = well fitted curve in the direction sought with a large enough effect; inconclusive = small, poorly fitted or top-dose-only effect, or another doubt; inactive = no such curve, though single readings can be large; an effect the other way counts as inactive or inconclusive. Unless noted, % is set by controls: 0 for no effect and ±100 for the full control effect.

What do the screens show for `CCc1c(C)sc(NC(=O)C2CC2c2ccccc2)c1C(N)=O` (stereo not drawn)?
A549 tox: -9%; KB-V1 cytotox: 6.5µM*; KB-3-1 tox: inactive; Giardia killer: 0; PI4K2A inh: -5; Nrf2 block: inconclusive

Results for CCn1ncc(/C=N\NC(=O)c2csc3ccccc23)c1C ?
A549 tox: inconclusive; KB-V1 cytotox: inconclusive; KB-3-1 tox: 6.5µM*; Giardia killer: -3; PI4K2A inh: -6; Nrf2 block: 2%

What do the screens show for `O=C(COc1ccc(/C=N/NC(=O)c2cc3ccccc3o2)cc1Cl)Nc1ccccc1`?
A549 tox: inconclusive; KB-V1 cytotox: 9.2µM*; KB-3-1 tox: 7.3µM*; Giardia killer: inconclusive; PI4K2A inh: -24; Nrf2 block: inconclusive

How did Cn1c(/C=N/Nc2nc3ccccc3[nH]2)nc2ccccc21 do in these assays?
A549 tox: 1%; KB-V1 cytotox: inactive; KB-3-1 tox: inconclusive; Giardia killer: -18; PI4K2A inh: -3; Nrf2 block: inconclusive

How did O=C(NNc1ccccc1)c1ccc(Cl)c(Cl)c1 do in these assays?
A549 tox: 0%; KB-V1 cytotox: 18µM*; KB-3-1 tox: inactive; Giardia killer: 0; PI4K2A inh: 2; Nrf2 block: -11%

Results for O=C(NCCc1ccccc1)c1cnc2sc(N3CCCCC3)nn2c1=O ?
A549 tox: 6%; KB-V1 cytotox: inconclusive; KB-3-1 tox: inconclusive; PI4K2A inh: -3; Nrf2 block: inconclusive

How did COc1cccc(NC(=O)c2ccccc2-c2nc(-c3ccc(F)cc3)no2)c1 do in these assays?
A549 tox: 4%; KB-V1 cytotox: 18µM*; KB-3-1 tox: inactive; Giardia killer: 4; PI4K2A inh: -5; Nrf2 block: 0%

What do the screens show for `CC(=O)Nc1cc[n+](CC(=O)c2ccc(Cl)cc2)cc1`?
A549 tox: -2%; KB-V1 cytotox: inconclusive; KB-3-1 tox: inactive; Giardia killer: 7; PI4K2A inh: 5; Nrf2 block: 23µM*

What do the screens show for `COc1ccc(C(=O)C2CCN(C(=O)c3ccc(C)cc3)CC2)cc1`?
A549 tox: -18%; KB-V1 cytotox: inconclusive; KB-3-1 tox: inactive; Giardia killer: 2; PI4K2A inh: 1; Nrf2 block: inconclusive

How did Cc1ccc(N(CCC(=O)O)S(=O)(=O)c2ccccc2)cc1 do in these assays?
A549 tox: -1%; KB-V1 cytotox: inactive; KB-3-1 tox: inactive; Giardia killer: -8; PI4K2A inh: -1; Nrf2 block: -15%

How did COc1ccccc1C1=NOC(COc2ccc3c(C)cc(=O)oc3c2)C1 (stereo not drawn) do in these assays?
A549 tox: -22%; KB-V1 cytotox: 18µM*; KB-3-1 tox: 1.2µM*; Giardia killer: 7; PI4K2A inh: 10; Nrf2 block: inconclusive

Results for COc1ccc(/C=N/Nc2nc(C)cc(-c3ccccc3)n2)cc1OC ?
A549 tox: -7%; KB-V1 cytotox: inactive; KB-3-1 tox: inactive; Giardia killer: 3; PI4K2A inh: -2; Nrf2 block: 23µM*

Results for O=C(CCS(=O)(=O)c1nc(-c2cccs2)cc(C(F)(F)F)n1)Nc1ccc(OC(F)(F)F)cc1 ?
A549 tox: -1%; KB-V1 cytotox: inactive; KB-3-1 tox: inactive; PI4K2A inh: -68*; Nrf2 block: 6%[9.27 µM]

Results for CCCS(=O)(=O)N1CC(=O)N(c2cc(C)cc(C)c2)C(C)(C(=O)NC2CCCCCC2)C1 (stereo not drawn) ?
A549 tox: 0%; KB-V1 cytotox: inactive; KB-3-1 tox: inactive; PI4K2A inh: 2; Nrf2 block: 21%

Results for CC(=O)C1(C(=O)NCc2ccccc2)CC(c2ccccc2C(F)(F)F)=NO1 (stereo not drawn) ?
PI4K2A inh: -1

How did CCCn1c(SCC(=O)Nc2ccccc2N2CCCCC2)nc2c1c(=O)n(C)c(=O)n2C do in these assays?
A549 tox: -1%; KB-V1 cytotox: inconclusive; KB-3-1 tox: inactive; Giardia killer: 44; PI4K2A inh: -5; Nrf2 block: inconclusive

How did O=C(NN=Cc1ccccc1C(F)(F)F)c1cc(-c2ccc(Cl)cc2)n[nH]1 do in these assays?
PI4K2A inh: -2

What do the screens show for `COc1cccc(CNC(=O)CN2CCCc3ccccc32)c1`?
PI4K2A inh: -3

Results for CCOC(=O)N1CCN(c2nc(SC)nc3sc4c(c23)CC(C)(C)OC4)CC1 ?
A549 tox: -4%; KB-V1 cytotox: inactive; KB-3-1 tox: inactive; Giardia killer: -7; PI4K2A inh: -8; Nrf2 block: -2%

What do the screens show for `Cc1cccc(OCC(=O)Nc2c(C(=O)N3CCN(c4ccccc4F)CC3)oc3ccccc23)c1`?
A549 tox: inconclusive; KB-V1 cytotox: inactive; KB-3-1 tox: inactive; PI4K2A inh: -1; Nrf2 block: 18µM*

How did Cn1ncc(S(=O)(=O)Cc2ccccc2)c(Br)c1=O do in these assays?
PI4K2A inh: 5

Results for COc1cccc(CNCc2cccc(OC)c2O)c1O ?
A549 tox: -12%; KB-V1 cytotox: 18µM*; KB-3-1 tox: inactive; Giardia killer: -11; PI4K2A inh: 2; Nrf2 block: -14%

How did CC(C)N1C/C(=C/c2ccsc2)C(=O)/C(=C/c2ccsc2)C1 do in these assays?
A549 tox: -1%; KB-V1 cytotox: inconclusive; KB-3-1 tox: 15µM*; Giardia killer: -9; PI4K2A inh: 7; Nrf2 block: -1%

Results for CN(C)c1ccc(/C=C/c2c3ccccc3cc[n+]2[O-])cc1 ?
KB-V1 cytotox: inactive; KB-3-1 tox: inactive

Results for O=C(Nc1nc2ccccc2s1)c1cc(-c2ccco2)nc2ccccc12 ?
A549 tox: -5%; KB-V1 cytotox: inconclusive; KB-3-1 tox: inconclusive; Giardia killer: 5; PI4K2A inh: 3; Nrf2 block: -17%

Results for CCOc1ccccc1C1NC(c2ccc3c(c2)OCO3)=CC(c2ccccc2O)N1 (stereo not drawn) ?
A549 tox: -10%; KB-V1 cytotox: inactive; KB-3-1 tox: inactive; Giardia killer: 8; Nrf2 block: 19%

What do the screens show for `CSc1nc(NCc2ccco2)c2ccccc2n1`?
A549 tox: -3%; KB-V1 cytotox: 12µM*; KB-3-1 tox: inconclusive; Giardia killer: 4; PI4K2A inh: 8; Nrf2 block: 1%

Assay outcomes (PubChem)
